Assay outcomes from PubChem.
USP10 block = inhibitors of human USP10 deubiquitinase; Ubiquitin carboxyl-terminal hydrolase 10 (Homo sapiens), Q14694; purified USP10, Ub-rhodamine fluorescence, 60 min; inhibition, % at 20 µM; 1.1% of 47,000 active; AID 1645856, 2021
UCHL1 inh = inhibitors of human UCHL1 deubiquitinase; 0.2% of 47,000 active; inhibition, % at 20 µM; AID 1645859, 2021; Ubiquitin carboxyl-terminal hydrolase isozyme L1 (Homo sapiens), P09936; purified UCHL1, Ub-rhodamine cleavage fluorescence
USP7 block = inhibitors of human USP7 deubiquitinase | purified USP7, Ub-rhodamine cleavage fluorescence | inhibition, % at 20 µM | 0.3% of 47,000 active
USP8 inh = inhibitors of human USP8 deubiquitinase; 4.2% of 47,000 active; purified USP8, Ub-rhodamine cleavage fluorescence, 30 min; inhibition, % at 20 µM
A number is an active result; i = inactive. The list is not random: actives were taken first. Their share in the collection is about 4.6%. No stated cut-off is given here; in the data, active means inhibition above about 30%; inactive means the rest.

SMILES	USP10 block	UCHL1 inh	USP7 block	USP8 inh
COCCN1C(=O)c2[nH]nc(-c3ccccc3O)c2C1c1cccc(OCc2ccccc2)c1 (stereo not given)	i	i	i	65
CC(=O)N1CCc2c(sc(NC(=O)C3CC3)c2C(N)=O)C1	i	i	i	50
CCCc1cc(=O)oc2cc(C)cc(OC(C)C(=O)N3CCC4(O)CCCCC4C3)c12 (stereo not given)	i	i	i	i
COc1ccc(CC(=O)Nc2c(NCc3ccccc3)c3ccccc3oc2=O)cc1	i	i	i	91
COc1ccccc1NC(=O)c1cc(Br)cc(Cc2ccccc2)c1O	i	i	i	49
CCOC(=O)c1cnc(Nc2cc(OC)ccc2OC)c2ccccc12	i	i	i	i
Cn1c(=O)c(N2CCCC(C(=O)O)C2)nc2cccnc21 (stereo not given)	i	i	i	i
Cc1ccc(S(=O)(=O)Nc2ccccc2C(=O)Nc2nc3ccc(Br)cc3s2)cc1	93	53	89	95
Cc1ccc(NC(=O)CSc2ccccc2C(=O)Nc2ccc3c(c2)NC(=O)C(C)O3)cc1 (stereo not given)	i	i	i	37
CNc1nc(C2CCN(C(=O)C3(c4cccc(C)c4)CCOCC3)C2)nc2c1CCN(C)C2 (stereo not given)	i	i	i	37
COc1ccc(NC(=O)C(C)n2nc(-c3ccccc3)c3cc(Cl)ccc32)cc1 (stereo not given)	i	i	i	i
O=[N+]([O-])c1cc(S(=O)(=O)N2CCOCC2)ccc1Oc1ccc2oc3ccccc3c2c1	i	i	i	i
COc1cc(NC(=O)c2ccco2)c(OC)cc1NC(=O)CN1CCCCC1	i	i	i	i
N#Cc1cc2c([nH]c1=O)CC(c1ccccc1)C/C2=N\Nc1ccccc1 (stereo not given)	i	i	i	51
Cc1noc(C)c1NC(=O)NC(=O)c1c(F)cccc1F	i	i	i	i
CC(C)c1ccc(/C=C/C(=O)N2CCc3ccccc3C2)cc1	i	i	i	69
COc1ccc(-c2noc(CCn3c(=O)[nH]c4ccccc4c3=O)n2)cc1	i	i	i	i
O=[N+]([O-])c1cccc(-c2csc(-c3ccc4c(c3)OCO4)n2)c1	i	i	i	31
O=C(Nc1ccc(S(=O)(=O)Nc2cc(Cl)cc(Cl)c2)cc1)c1c(F)cccc1Cl	34	i	i	i
O=C(O)c1ccc(Cl)c(NC(=O)C2COc3ccccc3O2)c1 (stereo not given)	i	i	58	i
CCC1(C)Cc2c(sc3nc(SCC(=O)Nc4ccc(C(C)=O)cc4)nc(N)c23)CO1 (stereo not given)	i	i	i	i
COc1ccc(Nc2cc(-c3cccc(C(F)(F)F)c3)nc(-c3ccncc3)n2)cc1	i	i	i	38
O=C(Nc1ccc(Oc2ccccc2)cc1)c1c(F)cccc1Cl	i	i	i	i
Cc1ccc2c(Nc3ccccc3)c(-c3nc(C)no3)cnc2n1	i	i	i	i
CCc1cccc2c(C(=O)COc3ccc(C#N)cc3)c[nH]c12	i	i	i	82
SMILES	USP10 block	UCHL1 inh	USP7 block	USP8 inh
Cc1nn(-c2ccccc2)c2[nH]c(=O)c(CNCc3ccc4c(c3)OCO4)cc12	i	i	i	77
Cc1cccc(NCc2cc(=O)n3cccc(C)c3n2)c1C	i	i	i	i
CCCCCn1c(SCc2cccnc2)nc2cc(C(=O)NCc3ccco3)ccc2c1=O	i	i	i	i
O=C(Cc1ccc2ccccc2c1)Nc1ccccc1O	i	i	i	i
O=S(=O)(c1ccccc1)c1cnc(-c2ccccc2)nc1-c1ccccc1Cl	i	i	i	i
CC(C(=O)NCCc1ccccc1)n1nc(-c2ccccc2)c2cc(Cl)ccc21 (stereo not given)	i	i	i	31
COc1cccc(NC(=O)C2C3C=CC4(O3)C2C(=O)N(CCc2ccc(Cl)cc2)C4C(=O)NC2CCCCC2)c1 (stereo not given)	35	i	i	50
Cn1cc(C(=O)NCc2ccc(-c3nc(C4CC4)ncc3-c3ccccn3)cc2)cn1	i	i	i	i
O=C(CSc1nnc(-c2ccncc2)n1Cc1ccccc1)c1ccc2[nH]c(O)cc2c1	i	i	i	65
COc1ccc(-n2c(=O)c3ccc(C(=O)NCCc4ccccc4)cc3n(CC(=O)NCCC3=CCCCC3)c2=O)cc1	55	i	i	i
Cc1nn2c(C)c(C(=O)NCc3ccc4c(c3)OCO4)cnc2c1-c1ccccc1	i	i	i	i
Cc1[nH]nc(NC(=O)C2COc3ccccc3O2)c1-c1ccccc1 (stereo not given)	i	32	i	47
N#Cc1cccc(NC(=O)Nc2cccn(Cc3ccc(F)cc3)c2=O)c1	i	i	i	91
O=C(Nc1nccn1Cc1ccccc1)c1cc(-c2cccc(Cl)c2)on1	i	i	i	80
O=C(CSc1nc2ccccc2[nH]1)N1CCN(Cc2ccc3c(c2)OCO3)CC1	i	i	i	i
